# Reference: PubChem BioAssay AID504832 (National Center for Advancing Translational Sciences (NCATS), 2011)
# The whole screen tested about 310,000 compounds, of which about 18,000 (5.8%) were called active. Inconclusive results (about 22%) are left out. Shown is part of a subset that was picked to be rich in actives. A number with no mark means an inactive call. Calls come from the whole dose curve; as a rule, active = well fitted inhibition curve with a large enough effect; inconclusive = small, poorly fitted or top-dose-only effect, or another doubt; inactive = no such curve, though single readings can be large or run the other way.
# Experiment: Primary qHTS for delayed death inhibitors of the malarial parasite plastid, 48 hour incubation
# Details: P. falciparum luciferase growth in erythrocytes; series mostly up to 28.7 µM; activity change, negative = inhibition: at the top concentration
# Method in brief: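 Parasite viability was followed by luminescence of a genomically integrated firefly luciferase. Cultures held 0.1% parasitemia at 2% hematocrit (final), incubated under 5% CO2 at 37 C.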
# % is set by controls: 0 for no effect and ±100 for the full control effect; potency is the fitted concentration of half-maximal effect.
SMILES,Potency,"activity change, negative = inhibition"
O=C(NC1CCCC1)C1CCN(C(=O)Nc2cccc(Cl)c2)CC1,–,-17.9%
CCc1ccc(S(=O)(=O)N/N=C\c2ccc([N+](=O)[O-])o2)cc1,–,25.8%
CCn1c(=S)sc2c(=O)n(CC(=O)Nc3cccc(Br)c3)c(C)nc21,–,-6.08%
N#Cc1c(-c2ccccc2)nc(SCc2ccc([N+](=O)[O-])cc2)[nH]c1=O,–,19.2%
O=C(Nc1ccccc1)N1CCC(C(=O)N2CCN(Cc3ccccc3)CC2)CC1,–,-15.4%
COCC(=O)N1CCc2ccc(NC(=O)c3ccccc3Cl)cc2C1,–,-9.2%
O=C(NNC(=S)NCc1ccccc1)c1ccc(OC(F)F)cc1,–,6.83%
O=C(Nc1ccc(NC(=O)c2ccco2)c(Cl)c1)c1cccc([N+](=O)[O-])c1,10.4 µM (active),–
O=[N+]([O-])c1cc(C(F)(F)F)ccc1NCCc1ccncc1,–,-26%
COc1ccc(-c2csc(Nc3ccc(O)cc3)n2)cc1,–,-28.2%
Cc1ccc2nc(N3CCN(C(=O)c4ccco4)CC3)sc2c1,–,41%
O=C(Nc1cccc(OCC(=O)N2CCOCC2)c1)C1CCCCC1,–,-3.36%
COc1cc(C(C(=O)NC2CCCC2)N(C(=O)c2ccco2)c2ccccc2C(C)=O)cc(OC)c1OC (stereo not given),–,0%
O=C(CNC(=O)c1ccccc1)Oc1ccc([N+](=O)[O-])cc1,–,0.311%
COc1cc(/C=N/NC(=O)CNC(=O)c2ccncc2)ccc1OC(C)=O,–,28.7%
O=C(CSc1nc(Nc2ccccc2)nc(N2CCOCC2)n1)Nc1cc(Cl)ccc1O,1.17 µM (active),–
COC(=O)c1ccc(N2CCOCC2)c(NC(=O)c2ccc(Br)o2)c1,–,2.02%
Cc1nc([N+](=O)[O-])cn1CC(=O)Nc1ccc(Cl)cc1,–,25.8%
Cc1nnc(SCC(=O)NCc2ccccc2)s1,–,-5.4%
COc1ccc(-n2nc(C(=O)NCC(=O)N3CCC(C(N)=O)CC3)c3ccccc3c2=O)cc1OC,–,44%
O=C(COC(=O)c1ccc(F)cc1)Nc1nc2ccc([N+](=O)[O-])cc2s1,–,-18.4%
CCOC(=O)c1c(C)[nH]c(C(=O)OCC(=O)c2ccc(OC)cc2OC)c1C,–,50.2%
CN1c2ccc(C=O)c3c(C=O)ccc(c23)N(C)C1(C)C,11.7 µM (active),–
CCCCn1c(N)c(N(CC)C(=O)c2ccccc2C(F)(F)F)c(=O)[nH]c1=O,–,-1.06%
COc1cccc(NC(=O)N2CCCC2C(=O)NC2CCCCC2)c1 (stereo not given),–,20.5%

SMILES,Potency,"activity change, negative = inhibition"
Cc1cc(Cl)c2oc(C(=O)NC(C)c3ccncn3)c(C)c2c1 (stereo not given),–,0%
COc1cc(OC)cc(C(=O)NNC(=O)CCOc2ccccc2OC)c1,–,10.8%
CCCCCN(C(=O)CCC(=O)OCC(=O)NCc1ccc(OC)cc1)c1c(N)n(CCCC)c(=O)[nH]c1=O,–,11.3%
CN(C(=O)CC1C(=O)NCCN1Cc1ccc(F)cc1Cl)C1CCCCC1 (stereo not given),11.7 µM (active),–
COc1ccc(OC)c(NC(=O)c2ccc3c(c2)C(=O)N(c2ccc(OC(C)=O)cc2)C3=O)c1,–,0.907% [at 0.00184 µM]
O=C(Cc1ccc(-c2ccccc2)cc1)NC(c1ccccc1)c1ccccc1,13.1 µM (active),–
Cn1cccc1/C=N/NC(=O)CNc1cccc2ccccc12,–,-2.89%
FC(F)(F)c1cnc(Oc2ccccc2-c2nnc(-c3ccc(Cl)cc3)o2)c(Cl)c1,4.15 µM (active),–
CC(C)(C)C(=O)CSc1ccc(S(=O)(=O)N2CCCC2)cn1,–,-9.44%
Cc1ccn2c(=O)c(NC(=O)c3cccc4ccccc34)c(C)nc2c1,–,9.29%
CN(C)S(=O)(=O)c1cccc(NC(=O)Cc2ccsc2)c1,–,-7.53%
O=C(NCCCn1ccnc1)c1ccccc1F,–,10.2%
O=C(O)COCC(=O)NCc1csc2ccc(Cl)cc12,–,32.3%
O=c1oc2ccc(C#CC3(O)CCCCC3)cc2cc1-n1cc(-c2ccsc2)nn1,–,0%
COc1ccc(OC)c(C2N(c3ccccn3)C(=O)C3CCCN32)c1 (stereo not given),–,9.65%
CC(=O)c1ccc(S(=O)(=O)Nc2ccc(-c3ccc4nncn4n3)cc2)cc1,–,-20.6%
Cc1cc(OCCCN2CCN(Cc3ccccc3)CC2)ccc1[N+](=O)[O-],–,7.77%
CCN(CC)S(=O)(=O)c1ccc(N2CCOCC2)c(NC(=O)C(C)Oc2ccc(F)cc2)c1 (stereo not given),4.65 µM (active),–
Cc1cccnc1NC(=O)Cn1c(=O)oc2ccccc21,–,-5.88%
COc1ccc(C)cc1S(=O)(=O)N(CC(=O)Nc1cccc([N+](=O)[O-])c1)c1ccc(C)cc1,9.28 µM (active),–
CC(=O)c1c(C)n(-c2ccc(N(C)C)cc2)c2ccc(OCC(N)=O)cc12,11.7 µM (active),–
COc1ccc(/C=C/C2=CC(C)(C)NC(=S)N2)c(OC)c1,10.4 µM (active),–
O=C(CN1CCN(Cc2ccccc2)CC1)Nc1ccc(F)c(F)c1,–,-8.06%
Cc1c(NS(=O)(=O)c2cc(C(=O)NCCc3ccc(F)cc3)cc(Cl)c2Cl)c(=O)n(-c2ccccc2)n1C,–,-17%
CCOC(=O)C1=C(c2ccc(OC)cc2)C(=O)c2ccccc2C1=O,2.94 µM (active),–
